The full data set covers some 21,000 targets. This sample favours those with the largest changes.
Target: TMLHE_Q9NVH6_51_SLTCAWQQHEDHFELK (UniProt Q9NVH6)
Assay: probe-labelled cysteine peptide fold change vs DMSO (competition) (log2 fold change); higher = less target engagement (more negative = stronger competition)
Conditions: THP-1, incubation time: 4 h
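Also: competitive profiling in live THP-1 cells: cysteine peptides tagged with an iodoacetamide desthiobiotin (IA-DTB) probe, intensity after compound treatment relative to DMSO-treated cells.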

Sequence of UniProt Q9NVH6 (Q9NVH6 whole entry, looked up): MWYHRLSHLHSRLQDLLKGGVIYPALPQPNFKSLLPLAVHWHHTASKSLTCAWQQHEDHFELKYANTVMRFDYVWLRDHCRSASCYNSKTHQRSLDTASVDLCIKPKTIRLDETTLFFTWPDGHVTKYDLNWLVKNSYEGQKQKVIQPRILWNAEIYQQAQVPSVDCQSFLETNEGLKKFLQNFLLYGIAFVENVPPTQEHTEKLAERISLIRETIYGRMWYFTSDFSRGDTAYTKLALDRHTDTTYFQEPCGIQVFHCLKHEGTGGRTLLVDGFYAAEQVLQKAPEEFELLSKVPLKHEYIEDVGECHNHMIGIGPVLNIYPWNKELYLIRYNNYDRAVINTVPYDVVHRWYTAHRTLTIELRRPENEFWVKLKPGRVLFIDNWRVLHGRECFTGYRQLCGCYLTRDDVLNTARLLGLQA

**Q.** How did the “probe-labelled cysteine peptide fold change” value (10 µM) turn out when `Cc1cc(C(=O)N2CCCN(C(=O)CCl)CC2)ccc1-c1ccccc1` [compound 10] was run?
**A.** The value was -0.0542.

**Q.** And the “probe-labelled cysteine peptide fold change” value (50 µM)?
**A.** The value was -0.13.

— the supplement of paper PMC12067093, “Discovery and optimisation of a covalent ligand for TRIM25 and its application to targeted protein ubiquitination” (Chemical Science, 2025)
